# DNMT1 inh = inhibitors of human DNMT1. P26358. DNMT1 molecular beacon, Hinp1I cleavage, fluorescence. inhibition (reported as % activation of signal), % at 10 µM. 360,000 compounds, 0.83% hits; in the data active = inhibition above about 50%
# Target sequence (P26358 504-1616 limits assumed): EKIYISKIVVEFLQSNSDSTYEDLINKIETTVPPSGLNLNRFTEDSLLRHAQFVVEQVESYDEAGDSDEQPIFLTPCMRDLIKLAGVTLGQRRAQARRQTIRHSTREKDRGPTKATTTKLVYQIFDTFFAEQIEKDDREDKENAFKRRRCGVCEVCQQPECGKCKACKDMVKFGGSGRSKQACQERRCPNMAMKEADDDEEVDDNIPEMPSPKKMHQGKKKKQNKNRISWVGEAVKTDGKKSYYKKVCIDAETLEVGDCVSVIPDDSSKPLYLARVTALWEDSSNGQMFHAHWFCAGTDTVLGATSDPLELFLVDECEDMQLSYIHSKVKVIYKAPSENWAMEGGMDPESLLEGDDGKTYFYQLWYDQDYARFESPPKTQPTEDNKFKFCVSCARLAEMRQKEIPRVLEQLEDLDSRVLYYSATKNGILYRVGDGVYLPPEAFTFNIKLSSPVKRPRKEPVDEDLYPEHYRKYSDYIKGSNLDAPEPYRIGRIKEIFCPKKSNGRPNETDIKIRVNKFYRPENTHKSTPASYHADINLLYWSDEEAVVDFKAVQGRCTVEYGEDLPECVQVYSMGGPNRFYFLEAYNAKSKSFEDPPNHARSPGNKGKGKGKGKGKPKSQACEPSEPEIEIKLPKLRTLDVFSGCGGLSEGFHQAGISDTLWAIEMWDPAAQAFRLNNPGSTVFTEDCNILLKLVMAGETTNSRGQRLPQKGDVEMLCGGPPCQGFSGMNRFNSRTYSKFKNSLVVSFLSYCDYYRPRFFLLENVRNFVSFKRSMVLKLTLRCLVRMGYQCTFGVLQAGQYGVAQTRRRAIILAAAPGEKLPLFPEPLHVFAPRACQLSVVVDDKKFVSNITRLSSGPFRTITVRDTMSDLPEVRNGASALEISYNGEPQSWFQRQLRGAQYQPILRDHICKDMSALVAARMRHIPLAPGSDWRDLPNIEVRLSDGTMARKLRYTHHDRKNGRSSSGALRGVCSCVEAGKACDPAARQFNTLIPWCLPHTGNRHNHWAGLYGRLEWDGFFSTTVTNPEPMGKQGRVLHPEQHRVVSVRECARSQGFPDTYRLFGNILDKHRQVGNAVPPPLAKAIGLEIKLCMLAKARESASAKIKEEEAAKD
# PG9 binder = small molecules binding HIV-1 gp120 antibody PG9. TR-FRET gp120-PG9 antibody binding. inhibition, % at 6.7 µM. 360,000 compounds, 0.43% hits. AID 624416; in the data active = inhibition above about 8.5%
# MBD2 inh = inhibitors of human MBD2 binding to methylated oligonucleotide; Q9UBB5; TR-FRET; inhibition, % at 4.4 µM; 370,000 compounds, 0.31% hits; in the data active = inhibition above about 13%
# LEDGF integ inh = blocks HIV-1 LEDGF/p75-dependent DNA integration; AID 743269; inhibition, % at 3.7 µM; TR-FRET IN-LEDGF/p75 DNA integration, Eu/Cy5; 370,000 compounds, 0.64% hits;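 active = inhibition above the screen-wide mean plus 3 SD, cut at about 13% in these data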;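 note: signal is the Cy5 over europium emission ratio at 671 and 618 nm; 0% = plate median of compound wells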
# UHRF1 binding = UHRF1 methyl-DNA binding inhibition; Q96T88; UHRF1 binding to methylated oligo, TR-FRET; inhibition, % at 4.4 µM; 370,000 compounds, 0.75% hits; AID 687016; in the data active = inhibition above about 21%;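 note: UHRF1 SRA domain binding a hemimethylated CpG hairpin DNA probe; 0% = median of test compound wells and 100% = reference inhibitor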
# rCAG binder = molecules binding r(CAG) RNA repeats | r(CAG) RNA repeat, TO-PRO-1 dye displacement fluorescence | inhibition, % at 3 µM | 370,000 compounds, 1.3% hits | AID 651821;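 active = inhibition above the plate cutoff, the mean of all test compounds on that plate plus 3 SD, cut at about 35% in these data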;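 note: 0% = DMSO alone and 100% = 100 µM mitoxantrone as full dye displacement; higher means more dye released from RNA so lower well fluorescence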
# DNMT1 confirm = DNMT1 inhibition confirmation, single concentration | inhibition, % at 10 µM | shares compounds with DNMT1 inh | DNMT1 molecular beacon HinP1I cleavage, fluorescence | 2,300 compounds, 8% hits;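 active = average inhibition of at least 30% in the single-concentration confirmation test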
# Beacon interf = counter-screen for DNMT1 inhibitors: spectral interference | shares compounds with DNMT1 inh | DNMT1 molecular beacon spectral interference counterscreen, fluorescence 485/520 | activation (fluorescence interference), % at 10 µM | 2,300 compounds, 1% hits | AID 602387;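 active = activation of at least 30% at 10 µM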;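 note: DNMT1 catalytic domain with a HinP1I cleavage step and a FAM/dabcyl DNA beacon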
# PG9 binder conf = confirmation of small molecules binding HIV-1 gp120 antibody PG9 | TR-FRET PG9 antibody binding, biochemical | shares compounds with PG9 binder | 1,500 compounds, 90% hits | inhibition, % at 6.7 µM; in the data active = inhibition above about 9%
# PGV04 counter = counter-screen for PG9 binders: binding control antibody PGV04; shares compounds with PG9 binder; TR-FRET PGV04 antibody-gp120 binding, biochemical; inhibition, % at 6.7 µM; 1,500 compounds, 95% hits; AID 651604; in the data active = inhibition above about 9.5%
# rCAG binder conf = r(CAG) RNA repeat binding, confirmation | shares compounds with rCAG binder | TO-PRO-1 dye displacement fluorescence | inhibition, % at 3 µM | 4,300 compounds, 70% hits;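 active = inhibition above a per-plate cutoff, the mean inhibition of sample wells plus 3 SD, cut at about 35% in these data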;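 note: loss of TO-PRO-1 fluorescence as compound displaces dye from 1x1 AA loop RNA; 0% = DMSO only wells and 100% = 100 µM mitoxantrone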
# DNA CAG counter = disrupts DNA CAG TO-PRO-1 complex, flagging rCAG hits. shares compounds with rCAG binder. d(CAG) DNA oligo TO-PRO-1 dye displacement, fluorescence. inhibition, % at 3 µM. 4,300 compounds, 94% hits;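 active = inhibition above its plate's cutoff, the mean test-well inhibition plus 3 SD, cut at about 4.8% in these data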;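 note: 0% = DNA dye mix with DMSO and 100% = 100 µM mitoxantrone; hits displace the dye from DNA and so lower well fluorescence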
# UHRF1 ctr MBD2 = UHRF1 methyl-oligo binding inhibition as MBD2 counter-screen | UHRF1 binding to methylated oligonucleotide, TR-FRET | 1,000 compounds, 25% hits | AID 720530 | inhibition, % at 4.4 µM | shares compounds with MBD2 inh; in the data active = inhibition above about 21%;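 note: UHRF1 SRA domain binding a labeled hemimethylated CpG hairpin DNA; 0% = vehicle only and 100% = reference inhibitor with vehicle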
# MBD2 DBD conf = confirmation of human MBD2-DBD methylated oligonucleotide binding inhibitors; 1,000 compounds, 26% hits; shares compounds with MBD2 inh; TR-FRET MBD2-DBD binding to methylated oligonucleotide; inhibition, % at 4.4 µM
# IN multimer act = activates HIV-1 integrase multimerization in LEDGF counter-screen; shares compounds with LEDGF integ inh; TR-FRET HIV-1 integrase multimerization, biochemical; activation, % at 7.7 µM; 2,000 compounds, 17% hits; AID 1053131; in the data active = activation above about 8.9%
# TR-FRET interf = TR-FRET optical interference, LEDGF/p75 integration counter-screen; TR-FRET optical interference counterscreen, HIV-1 IN multimerization; AID 1053135; shares compounds with LEDGF integ inh; 2,000 tested, under 10 active; inhibition, % at 7.7 µM;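 active = inhibition above the mean over all tested compounds plus 3 SD, which no compound reached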;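 note: 0% = integrase with antibodies and DMSO and 100% = antibodies without integrase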
# LEDGF integ conf = LEDGF/p75-dependent HIV-1 integration inhibition, confirmation. TR-FRET LEDGF/p75-dependent HIV-1 integration, biochemical. 2,000 compounds, 36% hits. AID 1053136. inhibition, % at 3.7 µM. shares compounds with LEDGF integ inh
# Numbers without * were called inactive; x = no result given. Rows were chosen to be rich in hits. Some 3.5% of all compounds tested hit in one or more screens of this group. Cut-off read from the data, not from the text of the source, unless noted: active = inhibition above about 14%; inactive = the rest.
SMILES,DNMT1 inh,PG9 binder,MBD2 inh,LEDGF integ inh,UHRF1 binding,rCAG binder,PG9 binder conf,PGV04 counter,others
S=c1[nH]nc(-c2cc(-c3ccco3)[nH]n2)n1-c1ccccc1Cl,73*,2,3,14*,17,25,x,x,DNMT1 confirm=9;Beacon interf=9;IN multimer act=2;TR-FRET interf=-9;LEDGF integ conf=15*
Cc1cccc(Nc2nn3c(=O)c4ccccc4nc3s2)c1,94*,28*,0,3,3,0,62*,69*,DNMT1 confirm=13;Beacon interf=3
Nc1nc(-c2ccco2)c(-c2ccco2)s1,51*,-4,2,30*,8,12,x,x,DNMT1 confirm=3;Beacon interf=29;IN multimer act=8.9*;TR-FRET interf=-45;LEDGF integ conf=19*
Cc1occc1CNc1ncnc2ccc(-c3ccc4c(c3)OCO4)cc12,x,x,-1,11,0,x,x,x,
COc1cccc(=O)c2c(C)n(-c3cc(C)cc(C)c3)c(C)c12,41,-1,1,4,0,9,x,x,
O=C1N(Cc2cccc(Cl)c2)C[C@@H]2C[C@@H](c3cccn3-c3cccnc3)N3CCC[C@@]123,78*,17*,1,3,-2,-7,10*,19*,DNMT1 confirm=2;Beacon interf=2
CC(=O)Nc1cccc(C(=O)NC2CCCc3c2cnn3-c2cc(C)cc(C)c2)c1 (stereo unspecified),1,-1,2,1,0,-2,x,x,
C#CCn1c(=NC(=O)c2ccc(Br)s2)sc2cccc(OC)c21,52*,11*,3,4,-3,3,15*,26*,DNMT1 confirm=0;Beacon interf=-6
COc1ccc(-n2c(SCC(=O)NCCCSC)nnc2-c2ccncc2)cc1,x,x,-1,2,3,2,x,x,
Cc1onc(-c2ccccc2Cl)c1C(=O)NCc1ccco1,63*,1,26*,44*,41*,19,x,x,DNMT1 confirm=4;Beacon interf=1;UHRF1 ctr MBD2=19;MBD2 DBD conf=14*;IN multimer act=10*;TR-FRET interf=-50;LEDGF integ conf=30*
CN(C)S(=O)(=O)c1ccc(C(=O)Nc2nnc(-c3ccco3)o2)cc1,0,-2,0,-2,-5,4,x,x,
O=C(CCN1C(=O)/C(=C/c2ccc(Cl)cc2)SC1=S)Nc1cccc(C(=O)O)c1,0,0,3,4,-3,6,x,x,
O=C1OC(Nc2ncccn2)c2ccccc21 (stereo unspecified),3,-2,-4,0,-5,1,x,x,
Cc1ccc(N=C2NC(=O)/C(=C/C=C/c3ccco3)S2)cc1,87*,-3,1,22*,5,59*,x,x,DNMT1 confirm=2;Beacon interf=4;rCAG binder conf=54*;DNA CAG counter=26*;IN multimer act=17*;TR-FRET interf=-62;LEDGF integ conf=58*
CC(/C=N/n1c(-c2ccncc2)n[nH]c1=S)=C\c1ccco1,83*,3,-1,16*,8,21,x,x,DNMT1 confirm=2;Beacon interf=3;IN multimer act=5;TR-FRET interf=-17;LEDGF integ conf=11
CCCC(=O)N1CCC[C@]2(CC[C@H](CCC#N)O2)C1,x,x,0,-4,0,2,x,x,
CCNC(=O)COC(=O)c1cc(-c2ccco2)nc2ccccc12,71*,2,5,14*,8,28,x,x,DNMT1 confirm=12;Beacon interf=3;IN multimer act=7;TR-FRET interf=-37;LEDGF integ conf=29*
NC(Cc1ccc2nsnc2c1)C(=O)O (stereo unspecified),-2,0,3,-7,8,-2,x,x,
COc1nccnc1NS(=O)(=O)c1ccc(N=Cc2c(C)[nH]n(-c3ccc(Cl)cc3)c2=O)cc1,x,-3,-3,0,-9,4,x,x,
CSc1cccc(NC(=O)N2CCc3ccc(NC(=O)c4ccccn4)cc3C2)c1,-11,-1,-2,-2,-3,4,x,x,
Cc1cccc2c(N=NC(=O)c3ccc(NS(=O)(=O)c4cccs4)cc3)c(O)[nH]c12,87*,-2,21*,-2,0,42*,x,x,DNMT1 confirm=19;Beacon interf=-4;rCAG binder conf=72*;DNA CAG counter=30*;UHRF1 ctr MBD2=4;MBD2 DBD conf=3
C/C(=N\NC(=O)c1nnn(-c2nonc2N)c1CSc1ccc(C)cc1)c1cccs1,32,-2,0,-1,0,3,x,x,
O=c1oc2cc(O)c(Cl)cc2c2ccccc12,3,66*,1,-10,2,5,62*,82*,
Cc1ccc(S(=O)(=O)NCC2CCC(C(=O)NCc3ccc4c(c3)OCO4)CC2)cc1 (stereo unspecified),-1,-2,1,2,2,-2,x,x,
Cc1cccc(S(=O)(=O)NC(=O)C2(C)CCN2C(=O)C2(c3ccc(Cl)cc3)CC2)c1 (stereo unspecified),7,0,-7,4,0,32,x,x,
Cc1nc(-c2ccc(Br)cc2)ccc1C(=O)O,4,14*,-2,1,1,-1,24*,30*,
S=c1[nH]nc(-c2ccncc2)n1/N=C/C=C/c1ccco1,63*,-1,0,18*,14,15,x,x,DNMT1 confirm=4;Beacon interf=3;IN multimer act=5;TR-FRET interf=-26;LEDGF integ conf=33*
CN(C)CCCN1C(=O)C(O)=C(C(=O)c2cc3ccccc3o2)C1c1ccccn1 (stereo unspecified),-1,26*,-6,1,-3,3,40*,51*,
CCC(Sc1ncccc1C(=O)O)C(=O)N1CCOCC1 (stereo unspecified),0,1,0,3,2,-1,x,x,
S=c1nc(COc2ccccc2)[nH]c2ccccc12,-9,13*,-1,4,2,13,9.2*,9.4*,

# Source: PubChem BioAssay (several laboratories)
